Experimental data reported in PubChem BioAssay (NCATS).
Records with an inconclusive call do not appear. A call without a number means that no potency is given here. Calls of active or inactive are those of the source. Calls follow the shape of the dose curve; as a rule, active = well fitted inhibition curve with a large enough effect; inconclusive = small, poorly fitted or top-dose-only effect; inactive = flat fitted curve, though single readings scatter.

Assay: qHTS to identify inhibitors of the type 1 interferon - major histocompatibility complex class I in skeletal muscle: primary screen against the NCATS Pharmaceutical Collection (AID 1347407);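 also: luminescence of HiBiT knocked into endogenous HLA-B as interferon-induced MHC class I level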
Conditions: human skeletal muscle cells, IFN-b-induced MHC-I HiBiT luminescence, 24 h; series mostly up to 45.9 µM
How it was run: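 A qHTS format is used: 8-point, 1:5 compound series with 46 uM top final concentration, applied alongside 4 ng/ml IFN-beta to HLA-B*08:01-HiBiT knock-in myoblasts. Luminescence is measured after 24 h treatment.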

| SMILES | Potency |
| --- | --- |
| CC(=O)N[C@@H](CCC(=O)O)C(=O)O | inactive |
| Cc1ccc(S(=O)(=O)NC(=O)NC2CCCC2)cc1 | inactive |
| O=C(c1ccc(F)cc1)C1CCN(CCn2c(=S)[nH]c3ccccc3c2=O)CC1 | inactive |
| NS(=O)(=O)c1cc(C(=O)O)cc(N2CCCC2)c1Oc1ccccc1 | inactive |
| CCCN(CCC)S(=O)(=O)c1ccc(C(=O)O)cc1 | inactive |
| CCOC(=O)Nc1ccc2c(c1)N(C(=O)CCN1CCOCC1)c1ccccc1S2 | inactive |
| CCC1Nc2cc(Cl)c(S(N)(=O)=O)cc2S(=O)(=O)N1 (stereo not drawn) | inactive |
| Nc1nc(Cl)nc2c1ncn2[C@@H]1O[C@H](CO)[C@@H](O)[C@@H]1F | inactive |
| CN(C)CCN1C(=O)c2ccccc2N(C)c2ccccc21 | inactive |
| OC(C#CCN1CCCC1)(c1ccccc1)c1ccccc1 | inactive |
| CN(C)C(=O)Nc1ccc(Cl)c(Cl)c1 | inactive |
| CCCCCCCC/C=C\CCCCCCCCN | inactive |
| O=C(Oc1cccc2cccnc12)c1ccccc1 | inactive |
| CC(=O)NO | inactive |
| O=C(N/N=C/c1ccc([N+](=O)[O-])o1)c1ccc(O)cc1 | inactive |
| CN1CCC[C@@H]1CCO[C@](C)(c1ccccc1)c1ccc(Cl)cc1 | inactive |
| O=[N+]([O-])c1ccc(/C=N\O)o1 | inactive |
| Cc1ccccc1OCC(O)CO (stereo not drawn) | inactive |
